Screening data from PubChem BioAssay.
TDP1 cell noCPT: qHTS for Inhibitors of human tyrosyl-DNA phosphodiesterase 1 (TDP1): qHTS in cells in absence of CPT; DT40 Tdp1-/- hTDP1 cells, no CPT, ATP luminescence, 48 h; Potency, µM (highest dose often 46.2 µM), without a hit: top-dose activity change, negative = growth inhibition, hits mostly inhibitors; hit rate 15% among 420,000; note: % is set by controls: 0 for no effect and ±100 for the full control effect; nearly all actives have a fitted effect of over 55% in size
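A cellular qHTS used chicken DT40 cells lacking endogenous Tdp1 but carrying stably transfected human TDP1. Compounds were applied without camptothecin, and cell growth kinetics were judged by ATP-dependent luminescence after ≥48 hr.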
ATXN viability: reduces viability in counter-screen for ATXN expression inhibitors; S2 cells (HEK-293 line with an ATXN2-luciferase reporter) viability, CellTiter-Fluor protease fluorescence, 24 h; Potency, µM (top dose mostly 56.7 µM), most hits filed as cytotoxic; hit rate 0.49% among 400,000; AID 651635; note: nearly all actives have a fitted effect of over 40% in size
TGFb inhibitor: TGF-b pathway inhibition; Potency, µM (titrated, usually from 46.1 µM), for inactives: at the top dose activity, negative = inhibition, hits mostly inhibitors; HepG2 CAGA-GFP TGF-b/SMAD3 reporter, GFP fluorescence, 18 h; TGF-beta stimulated, 500 pg/mL final; hit rate 1.2% among 410,000; AID 588855; note: % is set by controls: 0 for no effect and ±100 for the full control effect; nearly all actives have a fitted effect of over 65% in size
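Inhibition was scored as loss of TGF-beta-induced (500 pg/mL final, 18 hours, 37 degrees C) GFP in HEPG2 cells carrying a CAGA-GFP reporter, in DMEM with 1% FBS. Well GFP was summed per cell; Activity was normalised to unstimulated and stimulated DMSO wells, then concentration-response fitting.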
HepG2 tox: kills HepG2 cells in TGF-b inhibitor counter-screen. HepG2 CAGA-GFP viability, ATP luminescence, 18 h. AID 588856. Potency, µM (series often up to 46.1 µM), for inactives: at the highest dose activity change, negative = cytotoxicity, most hits filed as cytotoxic. hit rate 0.76% among 410,000
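HepG2 CAGA-GFP cells (1000/well, DMEM with 1% FBS) received compound, then TGF-beta at 500 pg/mL final, and were incubated 18 hours at 37 degrees C. Viability was read by CellTiter-Glo luminescence. Media-only wells were set as complete cell-killing and DMSO as no toxicity.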
DT40 TDP1 CPT: growth inhibition of DT40 Tdp1-/-;hTDP1 cells with camptothecin (screen for TDP1 inhibitors). hit rate 12% among 420,000. Potency, µM (doses to about 46.2 µM), for the others: at the highest dose activity change, negative = growth inhibition, most hits filed as inhibitors. chicken DT40 Tdp1-/-;hTDP1 cells + 20 nM CPT, ATP luminescence, 48 h; note: % is set by controls: 0 for no effect and ±100 for the full control effect; nearly all actives have a fitted effect of over 55% in size
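Cell growth measured by CellTiter-Glo luminescence after a minimum 48 h, 37 C compound exposure with 20 nM CPT in Tdp1-knockout DT40 cells stably expressing hTDP1, seeded 400/well; qHTS titration format.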
ATXN2 expr inh: inhibitors of ATXN2 expression | AID 1745845 | Potency, µM (titrated, usually from 57 µM), for the others: at the highest dose activity change, negative = inhibition, usual class: inhibitors | HEK-293 ATXN2-luciferase reporter, luminescence, 24 h | hit rate 0.72% among 360,000; note: % is set by controls: 0 for no effect and ±100 for the full control effect; nearly all actives have a fitted effect of over 55% in size
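ATXN2-luciferase reporter cells (luciferase flanked by upstream and downstream ATXN2 gene portions) were treated 24 h at 37 °C with compounds at up to 57 uM. SteadyGlo luminescence gave expression; GF-AFC fluorescence gave viability.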
* hit, by the source's call; i = inactive; ? = inconclusive; nt = not tested or not shown; [ ] = remark or other dose. Shown are actives, neighbours in structure and some others; about 17% of the full set was active somewhere. Calls come from the whole dose curve; as a rule, active = well fitted curve in the direction sought with a large enough effect; inconclusive = small, poorly fitted or top-dose-only effect, or another doubt; inactive = no such curve, though single readings can be large; an effect the other way counts as inactive or inconclusive. Potency is the fitted concentration of half-maximal effect.

SMILES	TDP1 cell noCPT	ATXN viability	TGFb inhibitor	HepG2 tox	DT40 TDP1 CPT	ATXN2 expr inh
CCOc1ccc(/C=C/c2nc(C#N)c(N3CCC(C)CC3)o2)cc1	13µM*	nt	?	-38.9%	10.3µM*	nt
CC(=NNC(=S)N1CC2CCC(CC2)C1)c1cnccn1	-115.6%	?	3.16µM*	-48.7%	-112.6%	?
O=C1NC(c2cccc(OCc3ccccc3)c2)Nc2ccccc21 (centres undefined)	1.16µM*	?	?	1.5%	1.46µM*	-11.2%
COc1ccc(N2C(=O)NC(NC(=O)c3ccncc3)(C(F)(F)F)C2=O)cc1 (centres undefined)	-21.8%	i	5.8%	-1.2%	2.4%	-3.6%
CC(C)OC(=O)c1ccc(NC(=O)c2ccco2)cc1	23.1µM*	i	13.7%	-7.1%	18.4µM*	30.5%
Cn1nnnc1SCC(=O)Nc1cc(S(=O)(=O)N2CCCC2)ccc1Cl	0.0%	i	-25.3%	-3.3%	8.7%	-11.6%
O=C(Nc1nc2c(F)cc(F)cc2s1)c1ccccn1	0.731µM*	?	?	-32.0%	0.651µM*	?
Cc1cccc(CSc2ncc(Cl)c(C(=O)Nc3sc4c(c3C#N)CCCC4)n2)c1	5.8µM*	i	0.1%	0.1%	23.1µM*	0.8%
O=C(Nc1ccc(Nc2ccccc2)cc1)c1ccco1	20.6µM*	i	7.6%	-31.1%	20.6µM*	73.1%
CS(=O)(=O)NCc1nnc(SCc2ccc(C(F)(F)F)cc2)o1	-0.4%	?	-0.3%	10.6%	10.3%	0.0%
COc1ccccc1N(C)S(=O)(=O)c1ccc(C(=O)Nc2ccc(C)cc2C)cc1	23.1µM*	i	-12.7%	0.0%	?	1.1%
CCC(C)(C)n1nnnc1C(c1cccs1)N1CCCCC1 (centres undefined)	18.4µM*	i	-5.4%	-21.8%	?	nt
C=CCc1cccc(/C=N/NC(=O)C(C)Nc2cccc(C)c2)c1O (centres undefined)	2.91µM*	i	?	-36.0%	4.11µM*	-16.3%
O=S(=O)(Nc1ccc(F)cc1F)c1ccc(-n2cccn2)cc1	?	i	0.0%	-15.4%	16.4µM*	-5.5%
COc1ccc(C(=O)C(O)C(c2ccc(C)cc2)N2CCOCC2)cc1OC (centres undefined)	-3.8%	i	7.7%	-3.9%	-1.9%	-1.0%
CCOc1ccc(C(=O)Cn2cnnc2C#N)cc1	-25.3%	i	1.2%	-1.3%	13.5%	-25.0%
O=C(O)[C@H]1/C(=C/CO)O[C@@H]2CC(=O)N21	-14.2%	nt	nt	nt	-0.6%	nt
O=C(N=C1SC2CS(=O)(=O)CC2N1Cc1ccccc1)C1CC1 (centres undefined)	6.5%	i	-4.1%	-10.6%	-21.5%	nt
CCCCN1CC2=C(C1=O)C(c1ccc(O)cc1)NC(=O)N2C (centres undefined)	-0.1%	i	?	-34.6%	2.4%	-6.8%
COCCCNC(=O)C12CCC(C)(C(=O)C1)C2(C)C (centres undefined)	1.9%	i	-5.9%	4.8%	1.2%	-2.5%
Clc1ccc(-n2c(SC/C=C/c3ccccc3)nnc2-c2cccnc2)cc1	?	i	?	-28.0%	23.1µM*	?
COc1cccc(NC(=O)c2oc3ccccc3c2NC(=O)C(C)(C)C)c1	?	i	-8.8%	-18.3%	?	-18.9%
C/C(=N\NC(=O)C1CC1(c1ccccc1)c1ccccc1)c1cccc([N+](=O)[O-])c1 (centres undefined)	7.31µM*	i	7.9%	-1.1%	?	-5.4%
CCc1sc(Nc2ccc(Cl)cc2)nc1-c1cc2cccc(OC)c2oc1=O	20.6µM*	?	-34.0%	-20.1%	?	1.3%
CC1CCN(C2=C(NS(=O)(=O)c3ccc(Cl)cc3)C(=O)c3ccccc3C2=O)CC1	-9.8%	i	1.2%	-1.0%	-21.6%	0.1%
SMILES	TDP1 cell noCPT	ATXN viability	TGFb inhibitor	HepG2 tox	DT40 TDP1 CPT	ATXN2 expr inh
O=C(NN=Cc1ccccc1O)C(O)(c1ccccc1)c1ccccc1	8.2µM*	?	?	-40.5%	23.1µM*	?
Cc1c(NC=C(C#N)C#N)c(=O)n(-c2ccccc2)n1C	-15.9%	i	1.6%	-1.7%	2.6%	-10.6%
O=C(CCC1N=C2c3ccccc3N=C(SCc3cccc(F)c3)N2C1=O)NC1CCCCC1 (centres undefined)	-21.4%	nt	23.4%	1.5%	-11.5%	nt
O=C(C1CCCN(S(=O)(=O)c2cccc3nonc23)C1)N1CCN(c2cccc(Cl)c2)CC1 (centres undefined)	23.1µM*	?	?	-42.7%	16.4µM*	?
CC(=O)c1ccc(-c2cc(F)cc3c2OC(CNC(=O)Cc2cn4ccsc4n2)C3)s1 (centres undefined)	-23.0%	i	nt	nt	2.0%[9.04 µM]	nt
COc1ccc(N(CC(=O)Nc2cccc(C(C)=O)c2)S(=O)(=O)c2ccccc2)c(OC)c1	6.51µM*	?	6.9%	-1.2%	7.31µM*	-28.8%
O=C(c1ccc(Oc2ccc(C(F)(F)F)cn2)cc1)N1CCN(c2ccccc2)CC1	29.1µM*	i	-10.0%	-34.1%	-9.4%	-24.2%
CCOC(=O)C1=C(O)C(=O)N(Cc2cccnc2)C1c1ccc(OC)cc1 (centres undefined)	?	i	10.9%	-3.0%	-16.6%	-1.0%
COc1ccc(-n2nnnc2C(c2cccc(OC)c2OC)N2CCN(C/C=C/c3ccccc3)CC2)cc1 (centres undefined)	18.4µM*	?	?	-6.4%	23.1µM*	-20.1%
CC(C)n1nc(C(=O)NNC(=O)c2ccncc2)c2ccccc2c1=O	-19.8%	i	-1.7%	-1.9%	-5.6%	-13.0%
COc1ccc(OC)c(Nc2nc(NCc3ccco3)c3ccccc3n2)c1	23.1µM*	nt	?	-52.7%	?	31.6µM*
COc1cccc(C(=O)Nc2cc(-c3ccccc3)no2)c1	?	i	-0.8%	-22.4%	?	13.4%
CCOC(=O)C1CCN(c2ncnc3c2oc2ccccc23)CC1	16.4µM*	i	-17.5%	-32.4%	?	-27.4%
CC1C(=O)N(Cc2cn(CCC3OCCCO3)nn2)CCS(=O)(=O)N1Cc1ccc(-c2ccc(Cl)c(Cl)c2)cc1 (centres undefined)	3.66µM*	25.1µM*	?	-37.5%	4.11µM*	25.1µM*
CCOCc1cc(CN2CCN(c3cccc(C(F)(F)F)c3)CC2)c(O)c2ncccc12	6.51µM*	nt	2.82µM*	-35.7%	6.51µM*	nt
O=C(COC(=O)c1cccc(S(=O)(=O)N2CCOCC2)c1)NCc1ccccc1	-3.9%	i	-2.0%	-7.1%	1.7%	-1.3%
COc1ccc(CC(=O)Nc2cc(S(=O)(=O)N3CCCCC3)ccc2OC(C)C)cc1OC	20.6µM*	i	-1.0%	-17.8%	?	nt
CN(C)CC#Cc1cccc(-c2nc(C(=O)O)cc3c2[C@@H](CCO)N(S(=O)C(C)(C)C)C3)c1 (some centres undefined)	2.1%	i	?	-14.5%	-0.6%	-2.8%
Cc1c(C)c2c(OCC(=O)N3CCC(C(=O)O)CC3)cc3c(c2oc1=O)CCC(C)(C)O3	-11.0%	i	-3.8%	-7.2%	-17.0%	-10.9%
